Screens: PubChem, Broad Institute
Many of the other results were omitted from the sample, so hits are more common in it than they were.
miR122 inh – activators of miR-122 sensor in Huh7 cells | Huh7 psiCHECK-miR122 Renilla luciferase sensor, 48 h | AID 623901 | actives 0.14% (n = 340,000) | activation, % at 12.5 µM;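 active = mean activation of 30% or more, with every replicate also reaching 30%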;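 note: 0% = median of neutral control wells and 100% = median of positive control wells; higher luciferase signal means stronger suppression of miR-122 activity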
* marks the source's active call; other numbers are inactive results.

SMILES	miR122 inh
C[C@@H](O)C#Cc1ccc2c(c1)O[C@@H](CN(C)Cc1cncnc1)[C@@H](C)CN([C@@H](C)CO)S2(=O)=O	2
CCN(C[C@H]1[C@H](c2ccccc2)[C@@H](CO)N1C(=O)COC)S(C)(=O)=O	-92
CCCN(C)C[C@@H]1Oc2ncc(-c3ccccc3OC)cc2C(=O)N([C@H](C)CO)C[C@H]1C	9
C[C@H](CO)N1C[C@H](C)[C@H](CN(C)CC2CCOCC2)Oc2cc(C#Cc3cccnc3)ccc2S1(=O)=O	3
COc1cccc(NC(=O)N(C)C[C@@H]2Oc3ncc(C#Cc4ccccc4)cc3C(=O)N([C@@H](C)CO)C[C@@H]2C)c1	-2
COCC(=O)N1[C@H](CO)[C@H]2c3ccccc3N(C(=O)C3CC3)C[C@H]21	42*
C[C@H](CO)N1C[C@H](C)[C@H](CN(C)S(C)(=O)=O)Oc2cc(C#Cc3ccc(F)cc3)ccc2S1(=O)=O	5
CC(=O)N(C)C[C@@H]1Oc2cc(C#CC3(O)CCCC3)ccc2S(=O)(=O)N([C@H](C)CO)C[C@@H]1C	5
O=C(/C=C/Nc1cccc([N+](=O)[O-])c1)c1cccs1	-93
COc1cccc(CNC(=O)C[C@@H]2CC[C@H]3[C@H](COc4ccc(NC(C)=O)cc4C(=O)N3C)O2)c1	37*
CCC(=O)N(C)C[C@@H]1Oc2cc(C#C[C@H](C)O)ccc2S(=O)(=O)N([C@H](C)CO)C[C@H]1C	4
C[C@H]1CN([C@@H](C)CO)C(=O)c2cc(C#Cc3ccccc3F)cnc2O[C@H]1CN(C)C(=O)Cc1ccncc1	0
Cc1noc(C)c1NC(=O)Nc1ccc2c(c1)CC(=O)N([C@@H](C)CO)C[C@H](C)[C@@H](CN(C)Cc1ccc(Cl)c(Cl)c1)O2	-109
C[C@H](CO)N1C[C@H](C)[C@@H](CN(C)Cc2ccccc2)Oc2cc(-c3cncnc3)ccc2S1(=O)=O	-1
COc1ccc(S(=O)(=O)Nc2cc(Cl)ccc2OC)cc1	-138
CCc1ccccc1NC(=O)CN(C)C(=O)Cn1ncc(Cl)c(Cl)c1=O	63*
CCCN(C)C[C@@H]1Oc2ncc(/C=C/c3ccccc3)cc2C(=O)N([C@H](C)CO)C[C@@H]1C	4
CCCN(C)C[C@H]1Oc2cc(C#CC3CC3)ccc2S(=O)(=O)N([C@H](C)CO)C[C@H]1C	-34
C[C@H](CO)N1C[C@H](C)[C@@H](CN(C)Cc2ccc3c(c2)OCO3)Oc2c(NC(=O)NC3CCCCC3)cccc2C1=O	-95
COCC(=O)N(C)C[C@H]1Oc2ncc(/C=C/c3ccccc3)cc2C(=O)N([C@H](C)CO)C[C@H]1C	3
C[C@H]1CN([C@@H](C)CO)C(=O)c2cc(Br)cnc2O[C@H]1CN(C)Cc1ccc2c(c1)OCO2	12
CCN(CC)c1ccc(/C=N/NC(=O)c2ccoc2C)c(O)c1	50*
CCC(=O)N(C)C[C@H]1Oc2cc(C#Cc3cccnc3)ccc2S(=O)(=O)N([C@@H](C)CO)C[C@H]1C	-16
N#Cc1cccc(NC(=O)Nc2cccs2)c1	36*
CCNC(=O)C[C@@H]1CC[C@@H]2[C@@H](COc3ccc(NC(=O)C4CCCCC4)cc3C(=O)N2C)O1	33*
SMILES	miR122 inh
Cc1ccc(S(=O)(=O)N(C)C[C@H]2Oc3cc(-c4cccc(F)c4)ccc3S(=O)(=O)N([C@H](C)CO)C[C@H]2C)cc1	-12
C[C@H](CO)N1C[C@H](C)[C@@H](CN(C)S(=O)(=O)c2cccc(F)c2)Oc2ncc(C#CC3(O)CCCC3)cc2C1=O	10
COc1ccccc1S(=O)(=O)Nc1cccc(S(=O)(=O)N2CCCC2)c1	-77
C[C@H](CO)N1C[C@H](C)[C@H](CN(C)C(=O)C2CCC2)Oc2ncc(C#CC3CCCC3)cc2C1=O	-19
Cc1nn(C)cc1NC(=O)C[C@@H]1CC[C@H]2[C@@H](COc3ccc(NC(=O)Nc4cccc(Cl)c4)cc3C(=O)N2C)O1	48*
CCCC(=O)Nc1ccc2c(c1)OC[C@H](C)N(C(C)=O)C[C@H](C)[C@H](OC)CN(C)C2=O	2
CC(C)CC#Cc1ccc2c(c1)O[C@H](CN(C)C(=O)c1cnccn1)[C@H](C)CN([C@@H](C)CO)S2(=O)=O	36*
C[C@@H]1CN([C@H](C)CO)C(=O)c2cc(C#Cc3ccccc3)cnc2O[C@H]1CN(C)Cc1ccccn1	-2
CCCC#Cc1ccc2c(c1)O[C@@H](CN(C)C(=O)c1cccnc1)[C@H](C)CN([C@@H](C)CO)S2(=O)=O	-18
CCC(=O)N(C)C[C@@H]1Oc2cc(-c3cccc(C#N)c3)ccc2S(=O)(=O)N([C@@H](C)CO)C[C@@H]1C	2
CC(C)C#Cc1ccc2c(c1)O[C@H](CN(C)C(=O)CN(C)C)[C@@H](C)CN([C@@H](C)CO)S2(=O)=O	-12
COc1cccc2c1C(=O)c1c(O)c3c(c(O)c1C2=O)C[C@@](O)(C(=O)CO)C[C@@H]3O[C@H]1C[C@H](N)[C@H](O)[C@H](C)O1	69*
CC(C)CC#Cc1cnc2c(c1)C(=O)N([C@@H](C)CO)C[C@@H](C)[C@H](CN(C)C(=O)CC1CC1)O2	8
COc1ccc(C#Cc2ccc3c(c2)O[C@H](CN(C)C(=O)NC2CCCCC2)[C@@H](C)CN([C@H](C)CO)S3(=O)=O)cc1	-27
C[C@H]1CN([C@@H](C)CO)C(=O)c2cc(C#CC3(O)CCCC3)cnc2O[C@@H]1CN(C)S(=O)(=O)c1cccc(F)c1	7
CN1C(=O)c2cc(NS(=O)(=O)c3ccc(Cl)cc3)ccc2OC[C@H]2O[C@H](CC(=O)N3CCc4ccccc4C3)CC[C@@H]21	33*
O=C(Cc1cccs1)Nc1ccc(S(=O)(=O)N2CCCCC2)cc1	-132
COCC#Cc1cnc2c(c1)C(=O)N([C@H](C)CO)C[C@@H](C)[C@H](CN(C)C(=O)Cc1ccccc1)O2	-10
C[C@H](CO)N1C[C@H](C)[C@H](CN(C)S(=O)(=O)c2cccc(F)c2)Oc2ncc(-c3ccc(F)cc3)cc2C1=O	6
COc1ccc(S(=O)(=O)NCc2ccccn2)cc1NC(=O)c1ccc(C)cc1	-94
CCCN1C[C@H](C)[C@H](OC)CN(C)C(=O)c2ccc(NS(C)(=O)=O)cc2OC[C@H]1C	-3
COc1ccc(S(=O)(=O)N(C)C[C@H]2Oc3cc(-c4ccccc4OC)ccc3S(=O)(=O)N([C@H](C)CO)C[C@H]2C)cc1	-19
CO[C@H]1CN(C)C(=O)c2cc(NC(=O)Nc3ccccc3)ccc2OC[C@@H](C)NC[C@H]1C	0
Cc1noc(C)c1NC(=O)N(C)C[C@@H]1Oc2cc(C#CCC(C)C)ccc2S(=O)(=O)N([C@H](C)CO)C[C@H]1C	1
COc1ccc(-c2cc(C3CCN(c4ccc(C(C)=O)cc4[N+](=O)[O-])CC3)[nH]n2)cc1	45*
CN(C)C(=O)c1ccc(-c2ccc([C@H]3[C@@H](CO)N4CCCCN(C(=O)C5CCCC5)C[C@@H]34)cc2)cc1	30*
C[C@@H]1CN([C@H](C)CO)S(=O)(=O)c2ccc(C3=CCCCC3)cc2O[C@@H]1CN(C)S(C)(=O)=O	-25
CNC[C@H]1Oc2cc(C#CC(C)C)ccc2S(=O)(=O)N([C@@H](C)CO)C[C@@H]1C	-7
COCCNC(=O)C[C@@H]1CC[C@H]2[C@@H](COc3ccc(NC(C)=O)cc3C(=O)N2C)O1	-183
C[C@@H]1CN([C@@H](C)CO)C(=O)c2cc(C#CCc3ccccc3)cnc2O[C@@H]1CN(C)C(=O)C1CCCCC1	-1
